Results from PubChem BioAssay (NCI).
The panel holds about 83,000 compounds, 20% with a hit somewhere; the sample as a whole holds those more often.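 Cells were grown in 96-well plates and exposed to the test compound at a single concentration for 48 hours; results are reported as percent growth, with values below 10 considered active.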 Values without a mark were called inactive. Calls of active or inactive are those of the source.

Experiments:
Assay in all cases: NCI-60 one-dose screen, 48 h (100 = growth as untreated, 0 = no growth, -100 = all killed)
Details in all cases: 10 µM unless noted
[1] = system: HCT-15 colon
[2] = system: HT29 colon
[3] = system: SNB-19 CNS
[4] = system: U251 CNS
[5] = system: PC-3 prostate
[6] = system: SK-MEL-5 melanoma
[7] = system: UACC-62 melanoma
[8] = system: LOX IMVI melanoma
[9] = system: SK-MEL-28 melanoma

Molecule Cc1csc(NC(c2ccc(Br)cc2)c2c(C)nc3ccccn23)n1 (stereo not given) has a growth [1] of 88.8%, a growth [2] of 72.4% and a growth [3] of 94.2%. For the same molecule, the growth [4] was 88.8%, the growth [5] was 71.5% and the growth [6] was 94.7%. For the same molecule, the growth [7] was 81.9%, the growth [8] was 90.9% and the growth [9] was 108%.

For COc1ccc(S(=O)(=O)NCCCNc2nccc(-c3c(-c4cccc([N+](=O)[O-])c4)nc4sccn34)n2)cc1, the growth [1] was 30.9%, the growth [2] was 31.1% and the growth [3] was 74.6%. For the same molecule, the growth [4] was 71.8%, the growth [5] was 23.9% and the growth [6] was -20.5% (active). For the same molecule, the growth [7] was 10.1%, the growth [8] was 30.1% and the growth [9] was 61.4%.

Molecule COc1ccc(-c2nc(/C=C3/C(=O)Nc4ccc(F)cc43)c3ccccn23)cc1 has a growth [1] of 107%, a growth [2] of 103% and a growth [3] of 101%. It also gave a growth [4] of 88.3%, a growth [5] of 108% and a growth [6] of 102%. The growth [7] was 106%, the growth [8] was 92.7% and the growth [9] was 105%.

For COc1cc(NC(=O)SC2=NCCS2)cc(OC)c1, the growth [1] was 105%, the growth [2] was 103% and the growth [3] was 90.5%. The growth [4] was 97.7%, the growth [5] was 93.6% and the growth [6] was 98.1%. For the same molecule, the growth [7] was 88.9%, the growth [8] was 98.3% and the growth [9] was 98.5%.

O=C1/C(=C/c2ccc(Cl)cc2)CN(C(=O)CCN2CCC(=NO)CC2)C/C1=C\c1ccc(Cl)cc1 was tested, and the growth [1] was -90.9% (active), the growth [2] was -71.8% (active) and the growth [3] was -93.2% (active). For the same molecule, the growth [4] was -91.1% (active), the growth [5] was -55.2% (active) and the growth [6] was -84.8% (active). For the same molecule, the growth [7] was -75.4% (active), the growth [8] was -92.7% (active) and the growth [9] was -89.7% (active).

For COc1ccc(-c2nc(/C=N/Nc3cc(C)nc4ccc(Br)cc34)c(C)o2)cc1, the growth [1] was -87.4% (active), the growth [2] was -76.2% (active) and the growth [3] was -84.4% (active). For the same molecule, the growth [4] was -85.8% (active), the growth [5] was -78.1% (active) and the growth [6] was 47.4%. For the same molecule, the growth [7] was -77.5% (active), the growth [8] was -86.7% (active) and the growth [9] was -74.6% (active).

O=C(O)/C=C/C(=O)c1ccc(Cl)cc1 showed a growth [1] of 103%, a growth [2] of 91.3% and a growth [3] of 111%. It also gave a growth [4] of 100%, a growth [5] of 106% and a growth [6] of 107%. For the same molecule, the growth [7] was 109%, the growth [8] was 105% and the growth [9] was 115%.

Work on O=C1NN(C(=O)c2ccc(Cl)cc2)C(c2ccccc2)=N/C1=C\c1ccc(F)cc1 yielded a growth [1] of 72.4%, a growth [2] of 97.4% and a growth [3] of 78.8%. For the same molecule, the growth [4] was 40.1%, the growth [5] was 81.4% and the growth [6] was 88.1%. It also gave a growth [7] of 74%, a growth [8] of 88.3% and a growth [9] of 107%.

In the case of O=C(NNC(=S)Nc1ccccc1)c1cc2ccc1CCc1ccc(cc1)CC2, the growth [1] is reported as 40.2%, the growth [2] is reported as 76.1% and the growth [3] is reported as 56.9%. For the same molecule, the growth [4] was 49.3%, the growth [5] was 57.8% and the growth [6] was 43.8%. For the same molecule, the growth [7] was 55.9%, the growth [8] was 59.4% and the growth [9] was 73.5%.

In the case of COc1ccc(/C(C#N)=C/c2cc(OC)c(OC)c(OC)c2)cc1, the growth [1] is reported as 31.1%, the growth [2] is reported as 9.49% (active) and the growth [3] is reported as 66.3%. For the same molecule, the growth [4] was 34.4%, the growth [5] was 43.1% and the growth [6] was 14.8%. For the same molecule, the growth [7] was 39%, the growth [8] was 50.3% and the growth [9] was 52.1%.

With O=[N+]([O-])c1ccc(/C=C/C2(CCl)OCCO2)cc1 the growth [1] was 109%, the growth [2] was 92.5% and the growth [3] was 95.6%. For the same molecule, the growth [4] was 97.3%, the growth [5] was 96.4% and the growth [6] was 104%. It also gave a growth [7] of 89.8%, a growth [8] of 80.6% and a growth [9] of 112%.

With Cc1c(C(=N)C(C#N)C#N)c(=N)oc2c1ccc1ccccc12 the growth [1] was 74.2%, the growth [2] was 93.3% and the growth [3] was 103%. For the same molecule, the growth [4] was 87.4%, the growth [5] was 97.8% and the growth [6] was 83.7%. It also gave a growth [7] of 78.3%, a growth [8] of 92.8% and a growth [9] of 124%.

COc1cc(-c2nn(-c3cccc(NC(=O)c4ccc(Cl)c(C(F)(F)F)c4)c3)cc2-c2ccncc2)ccc1Cl showed a growth [1] of 51.7%, a growth [2] of 50.1% and a growth [3] of 66%. It also gave a growth [4] of 32.5%, a growth [5] of 18.6% and a growth [6] of 17.5%. It also gave a growth [7] of 32.8%, a growth [8] of 32.2% and a growth [9] of 41.6%.

N#Cc1c(Nc2ccccc2)nc2n(c1=O)-c1ccccc1Sc1ccccc1-2 gave a growth [1] of 90.3%, a growth [2] of 84.1% and a growth [3] of 77.9%. The growth [4] was 89.4%, the growth [5] was 61.3% and the growth [6] was 68.1%. It also gave a growth [7] of 69.1%, a growth [8] of 83.9% and a growth [9] of 83.8%.

C=CCSc1n[nH]c(-c2cccs2)n1 showed a growth [1] of 103%, a growth [2] of 102% and a growth [3] of 103%. It also gave a growth [4] of 99.3%, a growth [5] of 108% and a growth [6] of 104%. It also gave a growth [7] of 101%, a growth [8] of 99.8% and a growth [9] of 129%.

Fc1ccc(CNCCNc2ncnc3c2cnn3-c2ccccc2)cc1 gave a growth [1] of 92.4%, a growth [2] of 93.1% and a growth [3] of 94.1%. The growth [4] was 84%, the growth [5] was 86.6% and the growth [6] was 87.4%. It also gave a growth [7] of 101%, a growth [8] of 89.4% and a growth [9] of 110%.

Work on NC(=O)c1c(NC(=S)Nc2ccc(OC(F)(F)F)cc2)sc2c1CCC1(C2)OCCO1 yielded a growth [1] of 97.5%, a growth [2] of 95.6% and a growth [3] of 97.5%. It also gave a growth [4] of 97.2%, a growth [5] of 92.6% and a growth [6] of 98.2%. It also gave a growth [7] of 77.1%, a growth [8] of 98% and a growth [9] of 104%.

Molecule COc1ccc(C2C=C(c3ccc(OC)c(OC)c3)N=C3SC=C(C)N32)c(Br)c1 (stereo not given) has a growth [1] of 92.8%, a growth [2] of 107% and a growth [3] of 110%. For the same molecule, the growth [4] was 96.3%, the growth [5] was 103% and the growth [6] was 100%. The growth [7] was 106%, the growth [8] was 109% and the growth [9] was 110%.

COc1cccc(-c2nc3sccn3c2-c2ccnc(NCCCNS(=O)(=O)c3ccc(F)cc3)c2)c1 gave a growth [1] of 19.4%, a growth [2] of 44.4% and a growth [3] of 62.3%. For the same molecule, the growth [4] was 55.5%, the growth [5] was 9.93% (active) and the growth [6] was -39.3% (active). For the same molecule, the growth [7] was -38.3% (active), the growth [8] was 23.1% and the growth [9] was 52.1%.

CC(C)(C)n1cc(-c2ccnc(NCCNS(=O)(=O)c3ccc(Cl)cc3)c2)c(-c2cccc(O)c2)n1 was tested, and the growth [1] was 15.1%, the growth [2] was 16.6% and the growth [3] was 76.6%. For the same molecule, the growth [4] was 46.1%, the growth [5] was 34.5% and the growth [6] was 25%. It also gave a growth [7] of 71.7%, a growth [8] of 41.5% and a growth [9] of 63.3%.

With O=C(Nc1cccc(-n2cc(-c3ccncc3)c(-c3ccc(Cl)c(O)c3)n2)c1)Nc1ccc(Cl)c(C(F)(F)F)c1 the growth [1] was 1.04% (active), the growth [2] was -6.5% (active) and the growth [3] was -28.8% (active). The growth [4] was -70.4% (active), the growth [5] was -10.4% (active) and the growth [6] was -100% (active). For the same molecule, the growth [7] was -55.1% (active), the growth [8] was -75.8% (active) and the growth [9] was -31.5% (active).

c1cc(C2=N[C@@H]3c4ccccc4C[C@@H]3O2)nc(C2=N[C@@H]3c4ccccc4C[C@@H]3O2)c1 was tested, and the growth [1] was 94.7%, the growth [2] was 105% and the growth [3] was 97.7%. The growth [4] was 101%, the growth [5] was 98.3% and the growth [6] was 102%. For the same molecule, the growth [7] was 102%, the growth [8] was 97% and the growth [9] was 108%.

Cc1c(C(=O)/C=C/c2csc3ccccc23)[n+](=O)c2ccccc2n1[O-] gave a growth [1] of 48.7%, a growth [2] of 28.3% and a growth [3] of 73.7%. For the same molecule, the growth [4] was 40.2%, the growth [5] was 47.1% and the growth [6] was 79.5%. The growth [7] was 70.5%, the growth [8] was 34.1% and the growth [9] was 105%.

Molecule C=C1CCC2C(C)(CO)C(O)CCC2(C)C1C/C=C1/C(=O)OCC1Oc1ccccc1C (stereo not given) has a growth [1] of 55.9%, a growth [2] of 42.8% and a growth [3] of 83.4%. It also gave a growth [4] of 88.4%, a growth [5] of 86.3% and a growth [6] of 93.6%. The growth [7] was 77.3%, the growth [8] was 2.56% (active) and the growth [9] was 98%.

O=C(Nc1ccncc1)C(=O)c1cn(S(=O)(=O)c2ccc(Oc3ccccc3)cc2)c2ccccc12 was tested, and the growth [1] was 88.6%, the growth [2] was 101% and the growth [3] was 98.6%. The growth [4] was 94%, the growth [5] was 85.7% and the growth [6] was 98.2%. It also gave a growth [7] of 79.1%, a growth [8] of 91.3% and a growth [9] of 110%.

COC(=O)c1nc(-c2ccccc2)oc1S(=O)(=O)N1CCN(c2cccc(Cl)c2)CC1 was tested, and the growth [1] was 65.5%, the growth [2] was 50.8% and the growth [3] was 63.6%. The growth [4] was 72.2%, the growth [5] was 82% and the growth [6] was 99.3%. The growth [7] was 79.7%, the growth [8] was 44.3% and the growth [9] was 88.3%.

With COc1ccc(-c2nc(-c3nc4cc(C)c(C)cc4[nH]3)cc3c2[nH]c2ccccc23)cc1 the growth [1] was 3.41% (active), the growth [2] was 1.21% (active) and the growth [3] was 82.7%. It also gave a growth [4] of 10.5%, a growth [5] of 40.9% and a growth [6] of 45.7%. The growth [7] was -0.969% (active), the growth [8] was -31.6% (active) and the growth [9] was 39.5%.

O=C(NS(=O)(=O)c1ccc2ccccc2c1)n1cc(-c2ccncc2)c(-c2ccc(Cl)c(O)c2)n1 was tested, and the growth [1] was 82.1%, the growth [2] was 70.3% and the growth [3] was 109%. The growth [4] was 84.5%, the growth [5] was 74.2% and the growth [6] was 77.5%. The growth [7] was 15.5%, the growth [8] was 49.9% and the growth [9] was 54.6%.

With CCCCCCCCCCCCNC(=O)[C@H]1CSC(c2ccsc2)N1 (stereo not given in full) the growth [1] was -71.4% (active), the growth [2] was -74% (active) and the growth [3] was -80% (active). For the same molecule, the growth [4] was -94.2% (active), the growth [5] was -88.9% (active) and the growth [6] was 36.5%. The growth [7] was -93.5% (active), the growth [8] was -89.5% (active) and the growth [9] was -88% (active).

CCN(CC)CCC(CNc1c2ccc(Cl)cc2nc2ccc(OC)cc12)c1ccccc1 (stereo not given) was tested, and the growth [1] was -18.4% (active), the growth [2] was -36.1% (active) and the growth [3] was 5.5% (active). The growth [4] was -59.1% (active), the growth [5] was 17.6% and the growth [6] was -97.9% (active). For the same molecule, the growth [7] was -61.2% (active), the growth [8] was -25.4% (active) and the growth [9] was -100% (active).
